Bioassay records as filed in PubChem BioAssay.
AmpC detergent – blocks E. coli AmpC beta-lactamase in detergent assay; P00811; Potency, µM (top dose mostly 114 µM), without a hit: at the top dose activity change, negative = inhibition, hits mostly inhibitors; AID 485294; AmpC hydrolysis of nitrocefin, absorbance 480 nm, 0.01% Triton; 370,000 tested, 0.041% active;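 note: potency is the fitted concentration of half-maximal effect; 0% = no-compound wells and -100% = no-enzyme wells; nearly all actives have a fitted effect of over 25% in size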
Target sequence (P00811 whole entry, looked up): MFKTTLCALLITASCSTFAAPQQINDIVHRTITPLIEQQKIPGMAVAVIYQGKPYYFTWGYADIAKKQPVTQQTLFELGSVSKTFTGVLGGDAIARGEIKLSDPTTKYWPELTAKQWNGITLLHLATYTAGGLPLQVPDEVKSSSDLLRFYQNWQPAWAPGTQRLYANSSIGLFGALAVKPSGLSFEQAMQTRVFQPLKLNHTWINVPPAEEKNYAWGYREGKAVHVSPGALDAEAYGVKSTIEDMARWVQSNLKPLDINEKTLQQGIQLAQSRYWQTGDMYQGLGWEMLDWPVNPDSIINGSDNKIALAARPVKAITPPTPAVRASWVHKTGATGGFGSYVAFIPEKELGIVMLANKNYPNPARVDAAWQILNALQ
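AmpC (5.3 nM in the dispensed reagent) in 20 mM phosphate pH 7.0 with 0.01% (detergent screen) or 0.0001% Triton X-100 was preincubated with compounds for 15 min at room temperature. Nitrocefin was then added from an 800 uM solution, and hydrolysis was followed at 480 nm.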
FMDV antiviral – antivirals against foot and mouth disease virus; AID 1159524; Potency, µM (doses to about 57.9 µM), without a hit: top-dose activity change, negative = inhibition, usual class: inhibitors; 410,000 tested, 1.2% active; FMDV antiviral cell-based qHTS; calls by dose curve; tested in HEK293T cells; note: read-out not given here; potency is the fitted concentration of half-maximal effect; nearly all actives have a fitted effect of over 45% in size
HCV inhibitor – inhibitors of hepatitis C virus infection; Potency, µM (doses to about 41.8 µM), inactives show at the top dose activity change, negative = inhibition, most hits filed as inhibitors; AID 651820; 340,000 tested, 3.4% active; Huh7.5.1 HCVcc-Cre infection, luciferase reporter, 44 h; note: potency is the fitted concentration of half-maximal effect
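A cell-based infection assay in which seeded cells (1,000 per well) receive test compound after 4 h, are inoculated with HCVcc-Cre at approximately 0.5 moi, and are incubated 44 h before luminescence detection.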
AmpC inh no detg – blocks E. coli AmpC beta-lactamase in detergent-free assay; Potency, µM (doses to about 57.1 µM), for the others: top-dose activity change, negative = inhibition, actives largely listed as inhibitors; AmpC nitrocefin hydrolysis, absorbance 480 nm, 0.0001% Triton; P00811; AID 485341; 330,000 tested, 0.52% active;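 note: potency is the fitted concentration of half-maximal effect; plate controls were no compound for no effect and no enzyme for full effect; nearly all actives have a fitted effect of over 20% in size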
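AmpC (5.3 nM in the dispensed reagent) in 20 mM phosphate pH 7.0 with 0.01% (detergent screen) or 0.0001% Triton X-100 was preincubated with compounds for 15 min at room temperature. Nitrocefin was then added from an 800 uM solution, and hydrolysis was followed at 480 nm.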
HCMV inh – blocks human cytomegalovirus replication | HFF cells, HCMV-luciferase reporter, 72 h; hits give low values | activity change, negative = inhibition, % at 57.5 µM | 410,000 tested, 4.5% active | AID 1259415; in the data active = activity change below about -60%; inconclusive = no clear call, values can overlap the other calls; inactive = above about -39%
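After 16 h attachment at 37C, HFF cells received test compound and HCMV-luciferase (1 PFU/cell); reporter luminescence read 72 h later, data normalized against buffer-only and known inhibitor Salinomycin.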
An asterisk follows results filed as active; [ ] = remark or other dose. A selection: hits, their analogues and other compounds. The true share with any hit is near 7.3%. Unless noted, calls come from the whole dose curve; as a rule, active = well fitted curve in the direction sought with a large enough effect; inconclusive = small, poorly fitted or top-dose-only effect, or another doubt; inactive = no such curve, though single readings can be large; an effect the other way counts as inactive or inconclusive. Unless noted, % is set by controls: 0 for no effect and ±100 for the full control effect.

Results for COc1cc(CNc2cccc3c2S(=O)(=O)N([C@H](C)c2ccccc2)C[C@@H](COCc2ccccc2)O3)cc(OC)c1OC ?
HCMV inh: -7

How did O=C(Nc1ccc(N2CCOCC2)nc1)c1ccc(C(F)(F)F)cc1 do in these assays?
AmpC detergent: -10%; FMDV antiviral: 8.9µM*; HCV inhibitor: 7.1µM*; AmpC inh no detg: 0%; HCMV inh: -68*

What do the screens show for `CCOc1ccc(NC(=O)NNC(=O)c2cccnc2)cc1`?
AmpC detergent: 4%; FMDV antiviral: 20%; HCV inhibitor: 10%; AmpC inh no detg: -27%; HCMV inh: -28

How did CCc1ccc(CNC(=O)c2cnc3sc(N4CCOCC4)nn3c2=O)cc1 do in these assays?
AmpC detergent: 5%; FMDV antiviral: 0%; HCMV inh: 5

How did O=C(Nc1ncccn1)c1cccc(F)c1 do in these assays?
AmpC detergent: inconclusive; FMDV antiviral: 1%; HCV inhibitor: 14%; AmpC inh no detg: -6%; HCMV inh: -76*

How did O=C(COc1cccc2c1CCN(Cc1ccc(Br)cc1)C2=O)N1CCOCC1 do in these assays?
AmpC detergent: inconclusive; FMDV antiviral: inconclusive; HCV inhibitor: 11µM*; AmpC inh no detg: 148%; HCMV inh: -24

What do the screens show for `COc1ccc(NC(=O)CC2Nc3ccccc3NC2=O)cc1` (stereo not drawn)?
AmpC detergent: 9%; FMDV antiviral: 15%; HCMV inh: 21

What do the screens show for `Cc1cc(N)n2ncc(-c3ccc(F)cc3)c2n1`?
AmpC detergent: -3%; FMDV antiviral: 47%; HCV inhibitor: 10µM*; AmpC inh no detg: -26%; HCMV inh: 122

What do the screens show for `COc1ccc(NS(=O)(=O)c2cc(NC(=O)c3ccc(=O)[nH]c3)ccc2N2CCCC2)cc1`?
AmpC detergent: -4%; FMDV antiviral: 67%; HCV inhibitor: inconclusive; AmpC inh no detg: 56%; HCMV inh: -74*

Results for CCN(CC)CCCNc1ncnc2ccccc12 ?
AmpC detergent: -1%; FMDV antiviral: -3%; HCV inhibitor: 4%; AmpC inh no detg: -11%; HCMV inh: 22

What do the screens show for `O=C1c2ccccc2S(=O)(=O)N1CC(O)COc1ccc(Cl)cc1` (stereo not drawn)?
AmpC detergent: inconclusive; FMDV antiviral: 0%; HCV inhibitor: 13%; AmpC inh no detg: -11%; HCMV inh: 13

What do the screens show for `CCCCOCc1cc(CN2CCN(c3cccc(Cl)c3)CC2)c(O)c2ncccc12`?
AmpC detergent: 28%; FMDV antiviral: 0%; HCMV inh: -100*

Results for Cc1cccc(OCC(=O)Nc2ccc3nc(Nc4cccc(Cl)c4)cc(C)c3c2)c1 ?
AmpC detergent: -9%; FMDV antiviral: -2%; HCMV inh: -63*

How did COc1ccc(Sc2ccc(/C=C3\C(=O)NN(c4ccccc4)C3=O)o2)cc1 do in these assays?
AmpC detergent: inconclusive; FMDV antiviral: 40µM*; HCV inhibitor: -1%; AmpC inh no detg: -46%; HCMV inh: -14

How did COc1ccc(CNC(=O)c2ccc(N3CCCC3)c(NC(=O)NCc3ccc(C)cc3)c2)cc1 do in these assays?
AmpC detergent: -2%; FMDV antiviral: -22%; HCMV inh: -19

Results for Cc1c(N2C(=O)/C(=C\C3CC=CCC3)SC2=S)c(=O)n(-c2ccccc2)n1C (stereo not drawn) ?
AmpC detergent: -1%; FMDV antiviral: 25µM*; HCV inhibitor: -13%; AmpC inh no detg: -19%; HCMV inh: 40

What do the screens show for `Cn1cc(C(c2ccccc2OCC(=O)O)c2cn(C)c3ccccc23)c2ccccc21`?
AmpC detergent: -13%; FMDV antiviral: inconclusive; HCV inhibitor: 20%; AmpC inh no detg: -19%; HCMV inh: 41

Results for CCn1c(SCC(=O)Nc2nc(-c3ccc(C)cc3)cs2)nnc1-c1ccccc1 ?
AmpC detergent: -9%; FMDV antiviral: 13µM*; HCV inhibitor: 7.9µM*; AmpC inh no detg: -23%; HCMV inh: -72*

How did Cn1c(CCN2CCCCC2)nc2cc(NC(=O)COc3ccc(Cl)cc3)ccc21 do in these assays?
AmpC detergent: -15%; FMDV antiviral: -15%; HCV inhibitor: inconclusive; AmpC inh no detg: 46%; HCMV inh: -70*

Results for CC(C)c1c(C(=O)NCc2cccnc2)cnn1-c1nccc(-c2cccs2)n1 ?
FMDV antiviral: -17%

How did COCCn1cnc2c(c1=O)c1nc3ccccc3nc1n2/N=C/c1cccc(OC)c1 do in these assays?
AmpC detergent: 7%; FMDV antiviral: 28µM*; HCV inhibitor: 4%; AmpC inh no detg: 0%; HCMV inh: -30

Results for COc1ccc2[nH]c(-c3cccc(F)c3)cc(=O)c2c1 ?
AmpC detergent: inconclusive; FMDV antiviral: 56%; HCV inhibitor: 4%[8.37 µM]; AmpC inh no detg: -12%; HCMV inh: -62*

Results for CCOC(=O)N1CCc2c(sc(NCc3cccc(F)c3)c2C(=O)Nc2ccc(OC)cc2)C1 ?
AmpC detergent: -7%; FMDV antiviral: -5%; HCMV inh: -19

What do the screens show for `Cc1cc(Cn2nc(-c3ccccc3)cc2C(=O)NCc2cccc(Br)c2)on1`?
AmpC detergent: inconclusive; FMDV antiviral: 5%; HCV inhibitor: 5.6µM*; AmpC inh no detg: -6%; HCMV inh: 41

Results for CC(=O)Nc1ccc(-c2ccnc3c2CC(C)(C(=O)Nc2ccc(F)c(Cl)c2)O3)cc1 (stereo not drawn) ?
FMDV antiviral: -22%; HCMV inh: -22

Results for CCC(CC)NC(=O)Nc1cccc(C)c1C ?
AmpC detergent: -1%; FMDV antiviral: -6%; HCV inhibitor: 2%; AmpC inh no detg: -9%[2.29 µM]; HCMV inh: -37

Results for CCCNC(=O)c1cc2c3ccccc3n(C)c2s1 ?
AmpC detergent: -9%; FMDV antiviral: 4%; HCV inhibitor: inconclusive; AmpC inh no detg: -25%; HCMV inh: 76

Results for COc1ccc(C(NC(=O)C(C)C)c2ccc3cccnc3c2O)cc1 (stereo not drawn) ?
AmpC detergent: -4%; FMDV antiviral: inconclusive; HCV inhibitor: 2µM*; AmpC inh no detg: -1%; HCMV inh: -99*

What do the screens show for `CC(/C=N/NC(=O)c1cc(-c2ccc(Cl)cc2)nc2ccccc12)=C\c1ccco1`?
AmpC detergent: -3%; FMDV antiviral: -5%; HCV inhibitor: inconclusive; AmpC inh no detg: -45%; HCMV inh: -83*

What do the screens show for `Cc1ccc(Cl)cc1N1CCN(C(=O)c2ccc(CN3CCOCC3)cc2)CC1`?
AmpC detergent: -7%; HCV inhibitor: 25µM*; AmpC inh no detg: 179%; HCMV inh: 6

What do the screens show for `C[C@H]1[C@@H](NC(=O)Nc2cc(Cl)cc(Cl)c2)CC[C@@]23CCCN2C(=O)CCC[C@@H]13`?
HCMV inh: 4
